CYP2C9 inh: inhibitors of human CYP2C9; CYP2C9 Supersomes, luciferin-H conversion, luminescence; inhibition, % at 5 µM; P11712; hit rate 20% among 96,000; AID 777;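 active = blocking of liver enzyme CYP2C9 beyond about 50% at 5 µM, limit read from the data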
CYP2C19 act: cytochrome P450 2C19 (human) activation | 96,000 tested, under 10 active | activation factor at 5 µM | P33261 | AID 1025 | recombinant CYP2C19, luciferin-H EGE luminescence; active compounds read high; 0 = fully inhibited enzyme, 1 = untreated enzyme;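 active = activation factor of at least 2 at 5 µM in the primary screen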;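 also: 0 = wells with 2.5 mM tranylcypromine and 1 = vehicle-only wells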
Target sequence (P33261 whole entry, looked up): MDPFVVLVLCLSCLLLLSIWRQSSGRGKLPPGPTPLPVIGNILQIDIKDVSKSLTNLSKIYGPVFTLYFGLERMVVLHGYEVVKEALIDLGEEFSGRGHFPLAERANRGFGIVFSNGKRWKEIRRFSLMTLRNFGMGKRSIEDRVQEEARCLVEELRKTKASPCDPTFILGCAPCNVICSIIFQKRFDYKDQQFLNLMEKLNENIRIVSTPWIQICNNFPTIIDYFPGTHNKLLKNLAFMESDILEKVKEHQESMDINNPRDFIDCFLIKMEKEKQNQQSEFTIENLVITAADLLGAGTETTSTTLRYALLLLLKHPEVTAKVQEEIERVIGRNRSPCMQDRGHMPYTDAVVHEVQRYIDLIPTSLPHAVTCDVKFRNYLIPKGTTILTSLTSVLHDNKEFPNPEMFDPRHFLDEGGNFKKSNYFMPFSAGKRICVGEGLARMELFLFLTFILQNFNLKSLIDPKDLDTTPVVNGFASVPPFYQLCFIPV
Pyk2 oligo antag: antagonists of human Pyk2 oligomerization; hit rate 0.83% among 99,000; Q293 cells, Pyk2 FERM NanoBiT luminescence; active compounds read low; AID 1347419; Q14289; z-score (the deposit names both 25 µM and 10 µM);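 active = Z-score of -3 or lower, scaled per plate to the spread of control and sample wells; inactive = z-score above -3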;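 also: negative z-score means lost luminescence so less FERM oligomerization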
CYP2C19 inh: blocks human cytochrome P450 2C19 | P33261 | inhibition, % at 5 µM | AID 778 | hit rate 21% among 96,000 | CYP2C19 Supersomes, luciferin-H EGE luminescence, 30 min;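 active = CYP2C19 inhibition above a set limit at 5 µM in the primary screen, cut at about 50% in these data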;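 also: plate controls were negative control wells for no effect and 2.5 mM tranylcypromine positive control for full effect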
CYP2C9 act: increases human cytochrome P450 2C9 activity; P11712; recombinant CYP2C9, luciferin-H conversion, luminescence; active compounds read high; factor 1 = untreated enzyme, 0 = blocked; activation factor at 5 µM; hit rate 1.4% among 96,000;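 active = activation factor of 2 or more for CYP2C9 at a 5 µM dose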;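 also: 0 = sulfaphenazole-blocked wells and 1 = vehicle-only wells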
Cav32 inh: human Cav3.2 channel inhibition, primary screen; Cav3.2-expressing cells, Fluo-4 calcium fluorescence FDSS; active compounds read low; B-score at 10 µM; AID 449739; O95180; hit rate 4% among 100,000;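 active = single-dose well whose peak fluorescence ratio is a statistical outlier from its plate by either plate-standardised score or position-corrected B-score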
Numbers without * were called inactive; · = no result shown. Hits are enriched below; roughly 27% of the tested compounds scored in any of these assays.

SMILES	CYP2C9 inh	CYP2C19 act	Pyk2 oligo antag	CYP2C19 inh	CYP2C9 act	Cav32 inh
Cc1ccc(-c2noc(CCC(=O)NCc3ccc4c(c3)OCO4)n2)cc1	9	0.9	0.7	8	0.9	-0.45
O=C(NC12CC3CC(CC(C3)C1)C2)C12CC3CC(C1)CC(n1cnc(Cl)n1)(C3)C2	-2	0.7	1.2	27	1	0.25
O=C(Cn1ncc2c(=O)oc3ccccc3c21)NC1CC1	11	1	-0.28	4	0.9	0.68
COc1ccccc1N1CCN(C2CCN(S(=O)(=O)c3ccc4ccccc4c3)CC2)CC1	-40	0.8	0.12	15	1.4	-1.8
CN(C)C(=O)C(CCN1CCC(O)(c2ccc(Cl)cc2)CC1)(c1ccccc1)c1ccccc1	·	·	·	·	·	-4.6*
COc1cccc(-c2nnc3n2N=C(C(C)(C)C)CS3)c1	30	0.3	-1.9	68*	0.7	0.56
O=C(Nc1nccs1)c1nc(-c2ccccc2)n(-c2ccccc2)n1	-5	1	-1.8	-4	1	0.019
N#Cc1c(-c2ccccc2)c(-c2ccccc2)n(Cc2ccco2)c1NC(=O)c1cccs1	64*	0.5	-2.5	50	0.4	-8.9*
O=C(O)CCc1n[nH]c(=S)[nH]c1=O	-12	1	·	-2	1.1	·
Clc1cccc(Cl)c1CSc1nnc(/C=C/c2ccccc2)o1	8	0.8	-1.1	24	0.9	·
O=C(NCCC1=CCCCC1)C1CCCN(S(=O)(=O)c2cccnc2)C1 (stereo not drawn)	54*	0.4	·	58*	0.5	0.98
COc1ccc(S(=O)(=O)N2CCCC2C(=O)Nc2ccc(O)cc2)cc1 (stereo not drawn)	-56	1	·	4	1.6	0.36
C=CCOC(=O)C1=C[C@H](C2CC2)[C@@H](CCCO)[C@H](OCC)O1	·	·	·	·	·	-1.2
Cc1cc(=O)[nH]c(SCn2nnc3ccccc3c2=O)n1	2	1.1	0.98	-5	1	0.43
CCCNC(=O)C1CCN(c2nc(C)cc(C)n2)CC1	-34	1.1	0.35	-7	1.3	0.43
COC(=O)COc1ccc(S(=O)(=O)N2CCc3ccccc3C2)cc1	-95	0.3	0.29	66*	2*	-2.3
CC(C)(C)c1cc(-c2ccco2)c(C#N)c(SCC#N)n1	95*	0.6	-2.8	40	0.1	-0.66
CCOC(=O)c1cccc(NC(=O)CCc2nc(-c3ccccc3F)no2)c1	17	0.9	2.4	7	0.8	-0.3
CCCn1c(=O)n(C)c(=O)c2c(SCC(=O)NCc3ccco3)nc(C3CC3)nc21	59*	0.9	-0.07	12	0.4	1.8
C=C1CC2C(=O)N(Cc3cc(OC)ccc3OC)C(C(=O)OCC)(C(=O)OCC)C1N2C(=O)OC(C)(C)C (stereo not drawn)	·	·	·	·	·	-0.45
CS(=O)(=O)N1c2ccccc2[C@]2(Br)C[C@H]3C(=O)N[C@@H](Cc4ccccc4)C(=O)N3[C@H]12	·	·	·	·	·	0.43
COc1ccc(CCNC(=O)CSc2nc(C)nc3c2c(=O)n(C)c(=O)n3C)cc1OC	-11	1.1	·	-12	1.1	0.43
O=C(Cn1nnc2ccccc2c1=O)NCc1ccco1	18	1	-0.46	2	0.8	0.29
COc1cc2c(cc1OC)C(C(=O)NCC1COc3ccccc3O1)C(c1cccnc1)N(C)C2=O (stereo not drawn)	-3	0.8	·	17	1	0.14
O=C(NC(Cc1ccccc1)c1nc2ccccc2[nH]1)C1CC(=O)N(c2ccc3c(c2)OCCO3)C1 (stereo not drawn)	-54	0.2	-0.1	81*	1.5	-0.91
SMILES	CYP2C9 inh	CYP2C19 act	Pyk2 oligo antag	CYP2C19 inh	CYP2C9 act	Cav32 inh
O=C(Cc1cccs1)NCc1ccccc1F	10	0.3	0.72	71*	0.9	0.47
CCOc1ccccc1N(C(=O)Cn1nnnc1-c1ccc(C)o1)C(CC)C(=O)NC(C)(C)C (stereo not drawn)	·	·	-1	·	·	-1.7
CC1CC(N(C(=O)c2ccco2)c2ccccc2)c2ccccc2N1C(=O)c1ccco1 (stereo not drawn)	88*	0.1	-3	91*	0.1	-5.3*
Clc1cc(Cl)cc(Nc2ncn[nH]2)c1	4	0.5	-0.41	50*	1	·
Cc1cccc(N2CCN(C(=O)Cn3cccc3)CC2)c1C	6	0.2	·	79*	0.9	-0.15
O=C1c2oc3ccccc3c(=O)c2C(c2cccnc2)N1Cc1ccco1 (stereo not drawn)	18	0.9	-1.3	5	0.8	0.14
COc1ccc(Nc2nc(NCc3ccco3)nc(N/N=C/c3ccc(O)cc3)n2)cc1	·	·	-2.7	·	·	·
COc1ccccc1C(=O)NC(C)c1ccccc1 (stereo not drawn)	-140	0.4	-0.39	56*	2.4*	-0.076
CCOc1cccc(OCCCNCCCOC)c1	-2	1.1	0.17	-8	1	-0.56
CCn1c2ccccc2c2cc(NC(=O)c3ccc(Br)o3)ccc21	1	0.2	-0.57	77*	1	-0.98
COc1ccc(NC(=O)C2CCCN2S(=O)(=O)c2ccc3c(c2)CCC(=O)N3)cc1 (stereo not drawn)	90*	0.7	·	31	0.1	-4.1*
O=C(NNc1c(Cl)cc(Cl)cc1Cl)c1cccc([N+](=O)[O-])c1	·	·	0.93	·	·	·
c1ccc(OCCCc2nc(-c3cccnc3)no2)cc1	35	0.4	-1.2	64*	0.7	1.3
CCCCCn1c(N)c(-c2nc3ccccc3s2)c2c([N+](=O)[O-])nn(CC)c(=O)c21	72*	1	0.65	-2	0.3	-0.94
Cc1c(Cl)cccc1-c1ccc(/C=N/n2cnnc2)o1	71*	0.1	-0.37	88*	0.3	2.5
Cc1cc(C)c(OC2(c3ccccc3)OC(=O)c3ccccc32)c(C)c1 (stereo not drawn)	55*	0.5	-0.23	54*	0.5	-3.7
CCOC(=O)[C@@H]1[C@H]2COc3ccccc3[C@@H]2N2C(=O)N(c3cccc(F)c3)C(=O)[C@]12C	·	·	·	·	·	0.4
CC(=O)c1cc2c(cc1NC(=O)CCNC(=O)c1ccccc1Cl)OCO2	74*	0.4	0	60*	0.3	0.59
Cc1ccc(C(C(=O)NC2CCCCC2)N(C(=O)Cc2c[nH]c3ccccc23)c2ccccc2)o1 (stereo not drawn)	66*	0.6	-0.61	45	0.3	-1.8
CC1(C)CC[C@]2(CO)[C@@H](O)C[C@]3(C)C(=CCC4[C@@]5(C)CC[C@H](O)C(C)(C)C5CC[C@]43C)[C@@H]2C1 (stereo partly drawn)	·	·	·	·	·	1.7
CCN(CCCCN1C(=O)c2ccccc2C1=O)c1ccc2c(c1)C(=O)N(C)C2=O	46	0.5	-1.1	45	0.5	-2
COC(=O)COC(=O)CC(CC(N)=O)c1ccccc1 (stereo not drawn)	5	0.8	0.05	18	1	-0.82
Cn1c(SCc2nc3ccccc3c(=O)[nH]2)nnc1-c1ccco1	-4	0.5	0.91	51*	1	-0.0031
O=C(COc1ccc(S(=O)(=O)N2CCCC2)cc1Cl)N1CCN(c2ccccc2)CC1	85*	0.1	-0.47	88*	0.2	-2.5
CN(C)/C=N/c1ncc(C(=O)c2ccccc2)s1	-16	0.9	0.33	13	1.2	1.1

From PubChem
